Potency data for 31 compounds are collected here from PubChem BioAssay (Tox21).

Results filed as inconclusive are left out. Where a call stands in place of a potency, no number is given. Activity calls are given as the source filed them. Calls come from the whole dose curve; as a rule, active = well fitted activation curve with a large enough effect in the signal ratio in the repeat runs (not every such curve was filed as active); inconclusive = weak or mixed curves; inactive = flat fitted curve, though single readings scatter; the % refers to the signal ratio.

A short description of this assay: p53 small molecule agonists, cell-based qHTS assay (AID 1963582). Conditions: HCT-116 p53RE-bla reporter, beta-lactamase FRET ratio, 16 h; series mostly up to 66 µM. The gist of the method: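 Compounds are pin-transferred in DMSO onto p53RE-bla cells and incubated 16 h at 37 C. The B/G FRET beta-lactamase substrate is then applied for 2 h at RT and fluorescence recorded.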
Background: In qHTS, concentration-response curves come from the screen itself.
Regarding `ClC(Cl)=C(c1ccc(Cl)cc1)c1ccc(Cl)cc1`, the Potency result was “inactive”.

As to `ClCCN1CCOCC1`, the Potency result is “inactive”.

As to `C1CCC2CCCCC2C1` (stereo unspecified), the Potency result is “inactive”.

Take `CC12CC1(C)C(=O)N(c1cc(Cl)cc(Cl)c1)C2=O` (stereo unspecified): the Potency entry is “inactive”.

Consider `ClCc1cccnc1`, for which the Potency entry was “inactive”.

With `CNC(=O)O/N=C/C(C)(C)S(C)=O` (stereo unspecified), the Potency entry was “inactive”.

With `CN(C)C(=O)Nc1ccc(Cl)cc1`, the Potency entry is “inactive”.

For the compound `Cc1ccccc1CCl`, the Potency result was “inactive”.

As for `CCOP(=S)(OCC)SCSc1cc(Cl)ccc1Cl`, the Potency entry is “inactive”.

Take `Nc1c(Br)cc([N+](=O)[O-])cc1[N+](=O)[O-]`: the Potency result is “inactive”.

As for `COC[C@@H](NC(C)=O)C(=O)NCc1ccccc1`, the Potency result is “inactive”.

`COc1cc(OC)nc(NC(=O)NS(=O)(=O)c2ncccc2C(=O)N(C)C)n1`: the Potency entry was “inactive”.

In the case of `OCC(Br)CBr` (stereo unspecified), the Potency entry is “inactive”.

For the compound `c1ccc(C2CO2)cc1` (stereo unspecified), the Potency entry was “inactive”.

On to `CCN(C)N=O`, for which the Potency entry is “inactive”.

Turning to `C=CC(=O)OCCO`, the Potency result was “inactive”.

For `CCOP(OCC)OCC`, the Potency result was “inactive”.

In the case of `CC(=O)C1CCOC1=O` (stereo unspecified), the Potency entry was “inactive”.

On to `C#CCOC(=O)/C=C(C)/C=C/CC(C)CCCC(C)C` (stereo unspecified), for which the Potency entry was “inactive”.

Take `CCN(CC)C1CCCCC1`: the Potency result was “inactive”.

Regarding `CCCCC(CC)COC(=O)c1ccc(C(=O)OCC(CC)CCCC)c(C(=O)OCC(CC)CCCC)c1` (stereo unspecified), the Potency entry is “inactive”.

As for `O=C(CCl)CCl`, the Potency result was “inactive”.

Consider `CCCCN=C=O`, for which the Potency result is “inactive”.

`COc1nc(NC(C)C)nc(NC(C)C)n1`: the Potency result is “inactive”.

With `CCOc1cc(C=O)ccc1O`, the Potency entry was “inactive”.

`Cl/C=C\CCl`: the Potency entry is “inactive”.

In the case of `C=CC(=O)NC(C)(C)CC(C)=O`, the Potency result is “inactive”.

Take `Cc1ccc(N)cc1C`: the Potency entry was “inactive”.

Regarding `CC(C)(Cl)Cl`, the Potency result is “inactive”.

As for `CCOS(C)(=O)=O`, the Potency result was “inactive”.

Take `O=C([O-])c1ccccn1.O=C([O-])c1ccccn1.O=C([O-])c1ccccn1.[Cr+3]`: the Potency entry is “inactive”.
